In the library only some 2.7% were active in any assay of this set; here they are far more common.
MPTP inh: inhibitors of mitochondrial permeability transition pore; inhibition, % at 10 µM; hit rate 1.4% among 360,000; isolated mouse mitochondria, Ca2+ swelling absorbance, 30 min;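 active means inhibition of 50% or more, scaled per plate between neutral and stimulator controls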;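 further: 0% = DMSO wells given calcium and 100% = 1 mM EGTA wells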
CFTR F508del cor: CFTR F508del correction in bronchial cells; CFBE cells, YFP halide quenching; stimulated with forskolin plus potentiator P3; % fluorescence drop versus neutral controls; activity (quench increase), % at 7.58 µM; hit rate 0.36% among 350,000; AID 720511;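 active means mean added fluorescence quench of at least 8% versus neutral control, with both replicates also reaching 8%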;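 further: cells transiently co-express mutant CFTR-F508del with the halide-sensitive YFP; corrector assay measuring rescue of mutant channel to the surface after 24 h compound exposure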
SKN-1 inh: C. elegans SKN-1 inhibition; C. elegans VP596 Pgst-4::GFP/RFP ratio, acrylamide-induced, 24 h; inhibition, % at 21.8 µM; hit rate 0.49% among 360,000;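 active means interference check ratio from 0.5 to 1.5 plus GFP to RFP signal ratio inhibition reaching or exceeding a fixed threshold, cut at about 30% in these data, passing the limit was not always enough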
NRP1-CendR mod: NRP-1/CendR interaction modulation. inhibition, % at 25 µM. hit rate 0.85% among 360,000. O14786. AID 602438. FAM-RPARPAR peptide binding to NRP-1, fluorescence polarization;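 active means inhibition or corrected inhibition above about 18%, plus a signal ratio from 0.5 to 1.5, limit read from the data, passing the limit was not always enough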
Target sequence (O14786 whole entry, looked up): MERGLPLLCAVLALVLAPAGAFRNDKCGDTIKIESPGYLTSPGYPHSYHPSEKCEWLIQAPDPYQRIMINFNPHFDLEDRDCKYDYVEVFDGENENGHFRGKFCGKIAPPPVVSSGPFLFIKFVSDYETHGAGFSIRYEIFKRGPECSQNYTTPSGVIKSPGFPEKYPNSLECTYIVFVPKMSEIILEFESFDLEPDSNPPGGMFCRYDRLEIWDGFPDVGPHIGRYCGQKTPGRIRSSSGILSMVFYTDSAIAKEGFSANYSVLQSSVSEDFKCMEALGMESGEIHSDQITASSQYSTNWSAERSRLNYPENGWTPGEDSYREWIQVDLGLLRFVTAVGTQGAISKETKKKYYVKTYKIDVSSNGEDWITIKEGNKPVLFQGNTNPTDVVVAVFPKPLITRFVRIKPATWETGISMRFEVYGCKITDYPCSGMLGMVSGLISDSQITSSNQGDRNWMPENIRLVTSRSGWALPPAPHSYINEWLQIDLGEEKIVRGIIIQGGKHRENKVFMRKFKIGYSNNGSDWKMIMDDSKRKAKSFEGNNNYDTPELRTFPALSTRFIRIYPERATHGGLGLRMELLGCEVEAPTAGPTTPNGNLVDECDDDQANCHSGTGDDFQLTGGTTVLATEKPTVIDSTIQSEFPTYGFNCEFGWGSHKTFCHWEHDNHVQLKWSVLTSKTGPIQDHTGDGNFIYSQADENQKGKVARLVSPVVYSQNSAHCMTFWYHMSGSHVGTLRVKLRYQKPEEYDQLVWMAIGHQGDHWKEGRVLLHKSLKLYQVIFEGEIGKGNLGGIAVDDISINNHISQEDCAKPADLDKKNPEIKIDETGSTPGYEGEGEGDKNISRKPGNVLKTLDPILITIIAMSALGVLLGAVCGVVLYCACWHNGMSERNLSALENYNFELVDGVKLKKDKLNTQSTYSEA
ATG4B inh: inhibitors of human ATG4B cysteine protease | hit rate 0.51% among 340,000 | ATG4B cleavage of LC3-PLA2, NBD-HPC fluorescence, 1 h | Q9Y4P1 | inhibition, % at 8.33 µM; in the data active means inhibition above about 40%
An asterisk follows results filed as active; . = no result given; ! = repeats disagree.

SMILES	MPTP inh	CFTR F508del cor	SKN-1 inh	NRP1-CendR mod	ATG4B inh
COC(=O)[C@@H]1[C@@H](CO)[C@@H]2Cn3c(ccc(-c4cccnc4)c3=O)[C@H]1N2S(=O)(=O)c1ccccc1F	.	0	.	.	.
CC(=O)c1ccc2c(c1)C1C(Cl)C(Sc3ccccc3[N+](=O)[O-])CC1C(c1ccccc1[N+](=O)[O-])N2 (stereo not given)	1	.	42*	-26	13
CCCNC(=O)N1[C@H]2CC[C@@H]1C(C(=O)OC)=C(c1ccc(S(C)(=O)=O)cc1)C2	-1	-3	-4	17	-5
O=C(Cc1cccnc1)N1CCCCN2[C@@H](CO)[C@@H](c3ccc(C#CC4CC4)cc3)[C@@H]2C1	.	4	.	.	.
O=C(O)[C@@H]1[C@@H](CO)[C@@H]2Cn3c(ccc(C4=CCCC4)c3=O)[C@H]1N2C(=O)Cc1ccccn1	.	1	.	.	.
CC1CC(C)(O)CC(C(O)CC2CC(=O)NC(=O)C2)C1=O (stereo not given)	-1	-11	-9	-6	0
Cn1c(O)c(C=Nc2ccc(F)cc2)c(=O)[nH]c1=O	-1	-2	16	5	1
COC(=O)C1=C(c2ccc(-c3ccccc3)c(F)c2)C[C@@H]2CC[C@H]1N2C(=O)N1CCC(C)CC1	5	-1	4	25*	1
COc1ccc2c(c1)NP(=S)(c1ccccc1)N2C (stereo not given)	-1	1	54*	-7	0
COc1ccc(OC)c(N2C(=O)/C(=C/c3ccco3)C(=O)NC2=S)c1	.	.	.	.	87*
O=C(Cc1ccncc1)N1CCCCN2[C@H](C1)[C@H](c1ccc(C#CC3(O)CCCC3)cc1)[C@@H]2CO	.	-1	.	.	.
CSCCC(c1nnnn1C1CCCCC1)N1CCC2(CC1)C(=O)NCN2c1ccccc1 (stereo not given)	0	0	0	24*	.
Clc1cccc(Cl)c1NC1=NCCS1	-2	-3	4	5	.
O=C(O)[C@@H]1[C@@H](CO)[C@@H]2Cn3c(ccc(-c4cccc(F)c4)c3=O)[C@H]1N2CCc1ccccc1	.	1	.	.	.
CCC(CO)NC(=O)C1C=C2c3cccc4[nH]cc(c34)CC2N(C)C1 (stereo not given)	0	-1	21	49*	-1
c1cc(-c2ccc(C3[C@H]4CNC[C@@H]3N4CC3CC3)cc2)ccn1 (stereo not given in full)	.	1	.	.	.
CNc1ccc2nc3ccccc3[n+](C)c2c1	17	-3	91	29*	1
CCOC(=O)C1=C(N)Oc2c(c(=O)oc3ccccc23)C12C(=O)N(C)c1ccccc12 (stereo not given)	-2	.	10	-17	-7
Clc1ccccc1CNC1CN2CCC1CC2 (stereo not given)	0	.	-8	26*	-6
C[C@]12CCC(OC(=O)CCC(=O)O)CC1=CCC1C2CC[C@]2(C)C(=O)CCC12 (stereo not given in full)	0	-1	5	10	4
CCN(CC)c1ccc(CN2CC=C(c3ccc(F)cc3)CC2)cc1	5	.	-9	20*	-2
O=C1CNC[C@H]2[C@@H](c3ccc(Br)cc3)[C@@H](CO)N12	.	-3	.	.	.
CN1C(=O)/C(=C/c2ccc(Cl)s2)C(=O)NC1=S	16	-5	11	-55	4
CN1C(=O)C(=Cc2cn(CC(=O)N3CCCCC3)c3ccccc23)C(=O)N(C)C1=O	1	.	41*	-7	-8
O=C(Nc1ccc(Cl)c(Cl)c1)c1ccco1	0	-3	42*	7	5
SMILES	MPTP inh	CFTR F508del cor	SKN-1 inh	NRP1-CendR mod	ATG4B inh
COc1ccc(-[n+]2c(-c3ccccc3)cc(-c3ccc(C)cc3)cc2-c2ccccc2)cc1	11	-10	2	-6	35
CC1=CC2OC3CC4OC(=O)C=CC=CC(C(C)O)OCC(O)C5(C)OC5C(=O)OCC2(CC1O)C4(C)C31CO1 (stereo not given)	0	-1	40*	9	-2
COC(=O)[C@@H]1[C@@H](CO)[C@@H]2Cn3c(ccc(-c4ccc(F)cc4)c3=O)[C@H]1N2Cc1ccccc1	.	2	.	.	.
Cc1ccc2c(C)c3ccc4ccccc4c3c[n+]2c1	-1	9.2*	-3	-16	0
COC(=O)[C@H]1[C@H](CO)[C@H]2Cn3c(ccc(-c4ccc(OC)cc4)c3=O)[C@@H]1N2C(=O)c1ccccc1F	.	1	.	.	.
COc1ccc(C#Cc2ccc([C@H]3[C@H](CO)N4CCCCN(C(=O)Cc5ccncc5)C[C@@H]34)cc2)cc1	.	0	.	.	.
Clc1ccc(-c2nc3ccc(Cl)cn3c2CN2CCOCC2)cc1	0	.	2	50*	9
CC1(C)N(O)C2CCCCC2N1O (stereo not given)	1	.	-3	-11	2
CN(C)c1ccc(C=C2C(=O)NC(=O)NC2=O)cc1	2	-1	13	-7	-5
COC(=O)C1=C(c2ccccc2)C[C@@H]2CC[C@H]1N2C	-1	-2	-4	25*	-8
CC(=O)Nc1ccc(OCCF)cc1	-1	0	-4	26*	4
C=CCN1C(=O)C2(C(C(=O)OCC)=C(N)Oc3ccccc32)c2c1c1ccccc1oc2=O (stereo not given)	2	.	-10	44*	-11
O=C1NC(=S)N(C2CC2)C(=O)/C1=C/c1ccc2c(c1)CCN2CCCCl	18	.	41*	-54	5
O=C(Nc1ccc(OC(=O)N2CCCC2)cc1)N1CCOCC1	3	2	38*	2	10
CCc1ccc(N2C(=O)NC(=O)/C(=C\c3cccn3CCOc3ccc(C(C)C)cc3)C2=O)cc1	2	.	10	36*	-7
C=C[C@@H]1C2=CCOC(=O)C2=CO[C@H]1O[C@@H]1O[C@H](CO)[C@@H](O)[C@H](O)[C@H]1O	0	1	-13	24*	-5
CCN1CC=C(c2c[nH]c3ccccc23)CC1	0	.	-11	31*	-6
COc1ccc(N2C(=O)/C(=C/c3ccc(C)o3)C(=O)NC2=S)cc1	1	1	3	-178	4
N#Cc1cccc(-c2ccc([C@H]3[C@H]4CN(C(=O)Cc5ccncc5)CCCCN4[C@H]3CO)cc2)c1	.	1	.	.	.
COC(=O)[C@@H]1[C@@H](CO)[C@@H]2Cn3c(ccc(-c4cccc(OC)c4)c3=O)[C@H]1N2C(=O)c1cnccn1	.	-1	.	.	.
CC1=Nc2ccccc2/C1=C/c1c(O)[nH]c(=O)[nH]c1=O	5	3	36*	-6	3
O=C(Cc1ccccc1)N1C[C@@H]2[C@H](c3ccccc31)[C@@H](CO)N2Cc1ccccc1	.	1	.	.	.
CN1C(=O)/C(=C\c2ccc(N3CCCCC3)o2)C(=O)NC1=S	1	.	33*	-107	2
O=C(O)[C@@H]1[C@@H](CO)[C@@H]2Cn3c(ccc(-c4ccccc4)c3=O)[C@H]1N2S(=O)(=O)c1ccccc1F	.	0	.	.	.
CCOC(=O)c1c(N)n(CCCOC(=O)c2ccco2)c2nc3ccccc3nc12	-1	.	35*	-4	-16
O=C1CC=C2C3CC4N(CCC45c4cc(O)c(O)cc4N1C25)CC3=CCBr (stereo not given)	2	0	2	26*	10
